In assay [1] the target is Paired box protein Pax-6 (Homo sapiens) (UniProt P26367). The assay can be described thus: ATG_Pax6_CIS: Attagene CIS-FACTORIAL HepG2 Assay for human Paired Box 6 (PAX6) (AID 2282956). The following applies: HepG2 CIS-FACTORIAL PAX6 reporter transcription, RNA readout; actives raise or lower the signal. Put shortly:
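After twenty-four hours of chemical exposure, transfected HepG2 cells are harvested for RNA. Cis-promoter reporter transcripts are amplified, fluorescently labelled and sized by capillary electrophoresis, with gain and loss of signal scored against DMSO.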

Assay [2] in a line: ATG_PXRE_CIS: Attagene CIS-FACTORIAL HepG2 Assay for human Pregnane X Receptor Element (PXRE) (AID 2282957). The following applies: HepG2 Attagene CIS-FACTORIAL PXRE reporter, mRNA; actives raise or lower the signal. A digest of the protocol:
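Multiplexed cis-reporter assay in transiently transfected human HepG2 cells; 24 h chemical exposure. Reporter transcripts quantified by RT-PCR with fluorescent labeling and capillary electrophoresis.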

Assay [3] in a line: ATG_RORE_CIS: Attagene CIS-FACTORIAL HepG2 Assay for human RAR-related Orphan Receptor Element (RORE) (AID 2282959). To be noted: HepG2 Attagene cis-factorial RORE reporter, mRNA; actives raise or lower the signal. A digest of the protocol: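 Endogenous factor activity at a cis response element is read as reporter transcript levels in HepG2 cells, 24 h post-dose. Transcripts are quantified by RT-PCR with capillary electrophoresis, and data fitted in both directions against DMSO.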

A short description of assay [4]: ATG_Sox_CIS: Attagene CIS-FACTORIAL HepG2 Assay for human SRY-box transcription factor (SOX) (AID 2282960). To be noted: HepG2 Attagene cis-factorial SOX reporter, mRNA; actives raise or lower the signal. Put shortly:
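Measures mRNA induction of a SOX1-associated reporter in HepG2 after 24 h dosing. Fluorescently labelled RT-PCR fragments are separated by capillary electrophoresis, and gain or loss relative to DMSO control is fitted.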

The target of assay [5] is Transcription factor Sp1 (Homo sapiens) (UniProt P08047). The assay can be described thus: ATG_Sp1_CIS: Attagene CIS-FACTORIAL HepG2 Assay for human Specificity Protein 1 (Sp1) (AID 2282961). The following applies: HepG2 Sp1 cis-reporter transcription, actives raise or lower the signal. Put shortly: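 Cells: HepG2, transiently transfected with cis-regulated multiplexed reporters. Exposure: 24 h. Detection: reporter transcripts amplified, fluorescently labeled, restriction-digested and sized by capillary electrophoresis. Analysis: bidirectional fit relative to DMSO.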

A short description of assay [6]: ATG_SREBP_CIS: Attagene CIS-FACTORIAL HepG2 Assay for human Sterol Regulatory Element Binding (SREBP) (AID 2282962). The following applies: HepG2 Attagene cis-factorial SREBP reporter, mRNA; actives raise or lower the signal. A digest of the protocol:
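Twenty-four hours after chemical dosing of transfected HepG2 cultures, reporter RNA was converted to cDNA, amplified, end-labelled with 6-FAM and resolved by capillary electrophoresis. Responses were fitted relative to DMSO.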

Assay [7] concerns the target Signal transducer and activator of transcription 3 (Homo sapiens) (UniProt P40763). The assay can be described thus: ATG_STAT3_CIS: Attagene CIS-FACTORIAL HepG2 Assay for human Signal Transducer and Activator of Transcription 3 (STAT3) (AID 2282963). To be noted: HepG2, Attagene cis-factorial STAT3 reporter transcription; actives raise or lower the signal. Put shortly: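 Transcript-level reporter assay. HepG2 transient MRTU transfection, 24 h exposure, fluorescence detection after RT-PCR and CE; DMSO baseline.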

Assay [8] can be described thus: ATG_TA_CIS: Attagene CIS-FACTORIAL HepG2 Assay for human TA Basal Promoter (AID 2282964). The following applies: HepG2 Attagene CIS-factorial TA basal promoter reporter; actives raise or lower the signal. Put shortly:
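Background internal-marker endpoint from a 52-component HepG2 cis-reporter panel. Cells treated 24 h; reporter transcripts quantified via RT-PCR and CE fluorescence against DMSO baseline.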

The text below walks through data of PubChem BioAssay (EPA / NIEHS).

Active and inactive are the calls of the source. Rule for the calls: active = hit-call score of the fitted dose curve at least 0.9, where 1 is the maximum; inactive = score below 0.9.

Usually AC50 stands for the midpoint of the concentration-response curve, whichever way the signal moves.

Paired box protein Pax-6 (Homo sapiens), sequence (P26367 whole entry, looked up): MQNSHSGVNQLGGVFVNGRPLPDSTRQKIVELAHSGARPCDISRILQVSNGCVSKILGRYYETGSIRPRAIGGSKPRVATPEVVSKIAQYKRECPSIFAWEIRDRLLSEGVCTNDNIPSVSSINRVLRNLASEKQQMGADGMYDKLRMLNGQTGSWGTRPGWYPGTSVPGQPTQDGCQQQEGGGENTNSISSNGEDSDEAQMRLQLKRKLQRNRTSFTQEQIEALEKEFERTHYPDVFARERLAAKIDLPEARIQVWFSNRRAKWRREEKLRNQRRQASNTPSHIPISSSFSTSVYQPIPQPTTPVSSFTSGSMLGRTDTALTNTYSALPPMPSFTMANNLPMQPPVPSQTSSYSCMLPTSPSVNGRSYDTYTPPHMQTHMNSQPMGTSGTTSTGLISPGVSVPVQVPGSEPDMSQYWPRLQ
Transcription factor Sp1 (Homo sapiens), sequence (P08047 whole entry, looked up): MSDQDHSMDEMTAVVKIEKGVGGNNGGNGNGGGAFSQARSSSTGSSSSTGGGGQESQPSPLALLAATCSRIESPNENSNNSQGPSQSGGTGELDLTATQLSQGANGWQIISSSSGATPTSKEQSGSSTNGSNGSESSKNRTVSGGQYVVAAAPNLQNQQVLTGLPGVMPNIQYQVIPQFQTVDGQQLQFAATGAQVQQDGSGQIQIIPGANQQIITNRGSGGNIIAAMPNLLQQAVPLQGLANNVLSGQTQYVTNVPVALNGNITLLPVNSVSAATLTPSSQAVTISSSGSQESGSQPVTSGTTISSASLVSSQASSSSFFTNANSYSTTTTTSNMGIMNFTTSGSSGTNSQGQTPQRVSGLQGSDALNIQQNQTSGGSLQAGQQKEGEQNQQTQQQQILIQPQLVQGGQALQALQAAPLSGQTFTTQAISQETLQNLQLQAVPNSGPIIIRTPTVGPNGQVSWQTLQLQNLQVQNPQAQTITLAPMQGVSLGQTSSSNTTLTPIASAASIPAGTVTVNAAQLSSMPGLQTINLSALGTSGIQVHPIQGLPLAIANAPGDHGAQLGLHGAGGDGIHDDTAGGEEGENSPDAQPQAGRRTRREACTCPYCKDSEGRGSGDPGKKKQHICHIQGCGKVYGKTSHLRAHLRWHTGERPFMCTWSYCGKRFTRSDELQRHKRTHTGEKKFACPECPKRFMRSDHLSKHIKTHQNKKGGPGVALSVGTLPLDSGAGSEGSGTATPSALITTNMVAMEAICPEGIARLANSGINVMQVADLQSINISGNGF
Signal transducer and activator of transcription 3 (Homo sapiens), sequence (P40763 whole entry, looked up): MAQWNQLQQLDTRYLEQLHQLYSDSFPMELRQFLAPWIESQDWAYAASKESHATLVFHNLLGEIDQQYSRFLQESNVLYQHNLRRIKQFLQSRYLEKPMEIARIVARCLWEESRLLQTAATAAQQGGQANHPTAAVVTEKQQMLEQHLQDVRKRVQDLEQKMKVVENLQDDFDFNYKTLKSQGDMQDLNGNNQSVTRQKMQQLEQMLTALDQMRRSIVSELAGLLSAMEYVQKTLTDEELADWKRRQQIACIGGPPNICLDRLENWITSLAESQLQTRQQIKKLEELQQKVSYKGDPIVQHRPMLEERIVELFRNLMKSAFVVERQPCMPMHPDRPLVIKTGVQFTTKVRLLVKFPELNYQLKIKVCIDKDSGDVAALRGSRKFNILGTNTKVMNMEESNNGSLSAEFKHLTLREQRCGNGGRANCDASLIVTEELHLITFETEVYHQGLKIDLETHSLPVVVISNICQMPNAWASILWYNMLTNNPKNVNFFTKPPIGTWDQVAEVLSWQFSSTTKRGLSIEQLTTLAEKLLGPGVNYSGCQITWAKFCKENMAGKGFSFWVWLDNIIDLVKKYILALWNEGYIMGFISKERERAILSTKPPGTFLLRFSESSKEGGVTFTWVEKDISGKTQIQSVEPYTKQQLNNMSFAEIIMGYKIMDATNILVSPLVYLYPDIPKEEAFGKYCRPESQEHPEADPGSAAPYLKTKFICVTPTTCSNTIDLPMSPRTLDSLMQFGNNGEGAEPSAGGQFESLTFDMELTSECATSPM

As to `CCC(=O)OC/C=C(\C)CCC=C(C)C`, the call in assay [1], in assay [3], in assay [4], in assay [5], in assay [6] and in assay [7] was inactive. In addition, the compound was classed as inactive in assay [8]. Also, the concentration at half-maximal activity (AC50) in assay [2] is 44 µM (active).

As for `C=CC(=O)OCCCCCC`, the compound was called inactive in assay [1], in assay [4], in assay [5], in assay [6], in assay [7] and in assay [8]. Also, in assay [2], the concentration at half-maximal activity (AC50) is 59.6 µM (active).

Turning to `CC(=O)OC(C)(C)C`, the result in assay [1], in assay [2], in assay [3], in assay [4], in assay [5] and in assay [6] was inactive. The compound was called inactive in assay [7] and in assay [8].

On to `CCO[Si](CCC#N)(OCC)OCC`, for which the compound was called inactive in assay [1], in assay [2], in assay [3], in assay [4], in assay [5] and in assay [6]. The result in assay [7] and in assay [8] was inactive.
